Compound activity deposited in PubChem BioAssay by Milwaukee Institute for Drug Discovery.
Cy5 interf NS3h = enhances or quenches Cy5 fluorescence in NS3h assay; Cy5-dT15 DNA with NS3h, fluorescence interference; actives lie on both sides; signal over control mean, under 1 quenches; fluorescence interference ratio at 100 µM; 6% of 16,000 active; AID 720488;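 active = compound fluorescence over control fluorescence at most 0.8, a quencher, or at least a set upper limit, an enhancer; inactive = ratio between 0.8 and the set upper limit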
HCV NS3h FP = blocks HCV NS3 helicase binding to DNA | inhibition, % at 100 µM | NS3h Cy5-dT15 DNA binding, fluorescence polarization | 1.6% of 16,000 active;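 active = inhibition above the average over every tested compound plus 3 SD, cut at about 40% in these data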
NS3h confirm = confirmation of hepatitis C virus NS3 helicase inhibitors; shares compounds with HCV NS3h FP; NS3h binding to Cy5-dT15 DNA, fluorescence polarization; inhibition, % at 100 µM; 20% of 240 active; AID 720485;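 active = percent inhibition of 50% or more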
SSB-DNA FP CB = counter-screen for HCV NS3 helicase inhibitors: E. coli SSB binding; E. coli SSB binding Cy5-dT15, fluorescence polarization; AID 720486; 40% of 240 active; shares compounds with HCV NS3h FP; inhibition, % at 100 µM;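 active = inhibition of at least 50%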;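 note: displacers lower Cy5 polarization so higher inhibition means more SSB displaced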
Target sequence (P0AGE0 whole entry, looked up): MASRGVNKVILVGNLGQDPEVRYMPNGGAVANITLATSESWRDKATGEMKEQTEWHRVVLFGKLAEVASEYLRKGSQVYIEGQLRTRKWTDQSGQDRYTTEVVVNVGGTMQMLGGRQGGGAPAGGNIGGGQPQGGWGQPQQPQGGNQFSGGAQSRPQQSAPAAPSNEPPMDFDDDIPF
Cy5 SSB interf = Cy5 fluorescence interference in NS3h counter-screen; 8% of 240 active; fluorescence interference ratio at 100 µM; Cy5-dT15/E. coli SSB fluorescence interference; actives lie on both sides; AID 720487; shares compounds with HCV NS3h FP;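 active = fluorescence interference ratio at or above 1.2, signal boosting, or at or below 0.8, signal quenching; inactive = ratio between 0.8 and 1.2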;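 note: ratio of compound well signal to mean negative control signal so 1 means no effect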
Cy5 interf conf = Cy5 fluorescence interference, confirmation counter-screen; Cy5-dT15 DNA/NS3h fluorescence interference counterscreen; fluorescence interference ratio at 100 µM, hits read low; shares compounds with HCV NS3h FP; 44% of 240 active;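 active = fluorescence interference ratio at or below 0.8 quencher or at or above a set limitenhancer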;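 note: ratio of compound fluorescence to mean of negative controls so 1 means no interference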
* hit, by the source's call. In the library only some 7.6% were active in any assay of this set; here they are far more common.

For O=C1/C(=C\c2ccc(I)cc2)SC(=S)N1c1cccc(Cl)c1 the results were Cy5 interf NS3h 1.1 and HCV NS3h FP 8.
O=C(Nc1ccc2c(c1)oc1ccccc12)c1c(Cl)cccc1Cl was read as Cy5 interf NS3h 1 and HCV NS3h FP 11.
For COc1ccc(Br)cc1C(=O)Nc1ccc2oc(-c3ccccc3F)nc2c1 the results were Cy5 interf NS3h 1.2* and HCV NS3h FP -87.
Screening CC(=O)c1ccc(-n2c(C)ccc2C)cc1 returned Cy5 interf NS3h 1.1 and HCV NS3h FP 0.
O=C(Nc1c(C(=O)N2CCOCC2)cnn1-c1ccccc1)c1ccccc1 was read as Cy5 interf NS3h 1 and HCV NS3h FP -2.
`O=C1NC(=O)N(c2ccccc2Cl)C(=O)/C1=C\C=C\c1ccco1` gave Cy5 interf NS3h 1.2*, HCV NS3h FP 62*, NS3h confirm 51*, SSB-DNA FP CB 96*, Cy5 SSB interf 1.2* and Cy5 interf conf 0.93.
`CCOc1cccc(-c2nnc(NC(=O)c3ccco3)s2)c1` gave Cy5 interf NS3h 1.1 and HCV NS3h FP 5.
For COC(=O)CN(c1ccc(F)cc1)S(C)(=O)=O the results were Cy5 interf NS3h 1.1 and HCV NS3h FP 3.
Cc1cc(C)cc(NC(=O)C(=O)NCc2ccccc2)c1 was read as Cy5 interf NS3h 0.99 and HCV NS3h FP 5.
Cc1ccc(C=C2C(=O)NC(=S)N(c3ccccc3Cl)C2=O)o1 was read as Cy5 interf NS3h 0.96, HCV NS3h FP 60*, NS3h confirm 31, SSB-DNA FP CB 78*, Cy5 SSB interf 1 and Cy5 interf conf 0.79*.
For COc1cc(OC)c(/C=C2\C(=O)NC(=O)N(c3cccc(C)c3)C2=O)cc1Br the results were Cy5 interf NS3h 1 and HCV NS3h FP -1.
Screening O=C1NC(=S)N(c2cccc(Br)c2)C(=O)/C1=C/c1ccc(O)c(Cl)c1 returned Cy5 interf NS3h 1.2 and HCV NS3h FP -5.
O=C(Nc1ccc(Cl)cc1Cl)c1nn2c(c1Cl)NC(c1ccc(Cl)cc1)CC2C(F)(F)F (configuration not stated) was read as Cy5 interf NS3h 0.92 and HCV NS3h FP -4.
`CCOc1ccc(N2C(=O)NC(=O)/C(=C\c3ccc(-c4ccccc4C(=O)O)o3)C2=O)cc1` gave Cy5 interf NS3h 1, HCV NS3h FP 67*, NS3h confirm 41, SSB-DNA FP CB 39, Cy5 SSB interf 0.96 and Cy5 interf conf 0.95.
For O=C1c2ccccc2-c2onc3ccc(N4CCCCC4)c1c23 the results were Cy5 interf NS3h 1.1, HCV NS3h FP 52*, NS3h confirm 25, SSB-DNA FP CB 71*, Cy5 SSB interf 1.2* and Cy5 interf conf 0.79*.
O=C(/C=C/c1ccc(/C=C/C(=O)c2cccc(N3C(=O)C=CC3=O)c2)cc1)c1cccc(N2C(=O)C=CC2=O)c1 was read as Cy5 interf NS3h 1 and HCV NS3h FP 16.
Screening Cc1cc(/C=C2\C(=O)NC(=S)N(c3ccc(Br)cc3)C2=O)c(C)n1C returned Cy5 interf NS3h 1.2 and HCV NS3h FP 33.
`O=C(/C=C/c1ccc(/C=C/C(=O)c2cccc(N3C(=O)CCC3=O)c2)cc1)c1cccc(N2C(=O)CCC2=O)c1` gave Cy5 interf NS3h 0.96 and HCV NS3h FP 13.
COc1cc(Br)c(/C=C2\C(=O)NC(=O)N(c3ccc(C)cc3)C2=O)cc1OC was read as Cy5 interf NS3h 0.95 and HCV NS3h FP 24.
O=C1C(=Cc2ccccc2)C(=O)c2ccccc21 was read as Cy5 interf NS3h 1, HCV NS3h FP 46*, NS3h confirm 26, SSB-DNA FP CB -3, Cy5 SSB interf 1 and Cy5 interf conf 0.78*.
For Cc1cccc(OCC(=O)Nc2ccc3c(c2)OCO3)c1C the results were Cy5 interf NS3h 0.95 and HCV NS3h FP 13.
COc1ccccc1/C=C1\SC(=S)N(c2ccc(F)cc2)C1=O was read as Cy5 interf NS3h 1 and HCV NS3h FP -1.
`CCOc1ccc(N2C(=O)NC(=O)/C(=C\c3ccc(-c4ccc([N+](=O)[O-])cc4OC)o3)C2=O)cc1` gave Cy5 interf NS3h 1 and HCV NS3h FP 22.
Cn1c(/C=C/c2ccc(C(=O)c3ccccc3)o2)nc2ccccc21 was read as Cy5 interf NS3h 1.1, HCV NS3h FP 51*, NS3h confirm 20, SSB-DNA FP CB 25, Cy5 SSB interf 0.92 and Cy5 interf conf 0.92.
Screening N=c1sc(Cc2ccccc2Cl)cn1CC(=O)c1ccccc1 returned Cy5 interf NS3h 1 and HCV NS3h FP 14.
O=C(Nc1ccccc1)C(=O)Nc1ccc(F)cc1 was read as Cy5 interf NS3h 0.96 and HCV NS3h FP 8.
Screening CCN(CC)c1ccc(/C=C/c2[nH]c(=O)[nH]c(=O)c2[N+](=O)[O-])c(OC)c1 returned Cy5 interf NS3h 0.92, HCV NS3h FP 54*, NS3h confirm 9, SSB-DNA FP CB 19, Cy5 SSB interf 0.87 and Cy5 interf conf 0.87.
COc1ccc(C(CC(=O)c2ccccc2)S(=O)(=O)c2ccc(C)cc2)cc1 (configuration not stated) was read as Cy5 interf NS3h 0.64* and HCV NS3h FP 14.
`O=C(NCCO)C1COc2ccccc2O1` (configuration not stated) gave Cy5 interf NS3h 0.94 and HCV NS3h FP 1.
For COC(=O)c1ccc(-n2c(C)cc(/C=C3\C(=O)NC(=O)N(c4ccc(OC)cc4)C3=O)c2C)cc1 the results were Cy5 interf NS3h 0.99 and HCV NS3h FP 5.
Screening COc1ccc(CC(=O)O/N=C(/N)c2ccc([N+](=O)[O-])cc2)cc1OC returned Cy5 interf NS3h 1.1 and HCV NS3h FP 3.
For O=C(NC(=S)Nc1ccc2oc(-c3ccc(Cl)c(Cl)c3)nc2c1)c1ccccc1 the results were Cy5 interf NS3h 1.2*, HCV NS3h FP 102*, NS3h confirm 17, SSB-DNA FP CB 38, Cy5 SSB interf 0.97 and Cy5 interf conf 0.8*.
Screening Cc1cccc(N2C(=O)c3cccc([N+](=O)[O-])c3C2=O)n1 returned Cy5 interf NS3h 0.97 and HCV NS3h FP 2.
For O=C(/C=C/c1ccc(OCc2ccccc2)cc1)c1ccc(Br)cc1 the results were Cy5 interf NS3h 1.1 and HCV NS3h FP -5.
For O=C1NC(=O)N(c2cccc(F)c2)C(=O)/C1=C/c1ccc(OCc2cccc(C(=O)O)c2)cc1 the results were Cy5 interf NS3h 1, HCV NS3h FP 41*, NS3h confirm 13, SSB-DNA FP CB 39, Cy5 SSB interf 0.95 and Cy5 interf conf 0.75*.
CCOc1ccc(/C=C2\C(=O)NC(=S)N(c3ccc(C)cc3)C2=O)cc1Cl was read as Cy5 interf NS3h 0.9 and HCV NS3h FP 6.
For C/C(=N/N=C1\NC(=O)C(CC(=O)Nc2ccc(C(=O)O)cc2)S1)c1ccc([N+](=O)[O-])cc1 (configuration not stated) the results were Cy5 interf NS3h 1.1 and HCV NS3h FP 7.
For O=C1Nc2ccccc2C1(O)C/C(=N\O)c1ccc(Cl)cc1 (configuration not stated) the results were Cy5 interf NS3h 0.98 and HCV NS3h FP 2.
